The text below walks through data of PubChem BioAssay (NCATS).

In this assay the test system is HIV-1 nucleocapsid protein NCp7 (binding to TG oligonucleotide). As to the kind of experiment: HIV Nucleocapsid (AID 346).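 Further: potency is for inhibitors that block NC binding and lower polarization.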 To be noted: HIV-1 NC / fluorescein-TGTGTGTG probe, fluorescence polarization. In short, it runs like this: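 NCp7 100 nM + fluorescein TG4xF 10 nM; Hepes pH 7.5/250mM NaCl/1uM ZnCl2/0.004% PEG 20000; 1 hr RT; FP, 45 s exposure; oligo-only wells as negative control.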
In general terms: In fluorescence polarisation assays a small probe gives low polarisation when free and higher when bound to something large.

Unmarked numbers belong to inactive results. Active and inactive are the calls of the source. How the calls were made is not given here.
Potency means the concentration at half of the fitted maximal effect.

In the case of `O=c1c(-c2cccc(Cl)c2)nc2cncnc2n1-c1ccccc1`, the Potency is above 20 µM.

In the case of `O=c1c(-c2cccs2)nc2cnc(Oc3cccc(Cl)c3)nc2n1C1CC1`, the Potency was above 20 µM.

Regarding `CS(=O)(=O)N1CCC2(CC1)CN(c1ncccn1)C2`, the Potency is above 20 µM.

On to `O=C(c1cc(C(F)(F)F)cc(C(F)(F)F)c1)N1CCC2(CCCN(c3ccccc3)C2)CC1`, for which the Potency was above 20 µM.

Consider `CCNc1ncc2nc(-c3ccc(Cl)cc3)c(=O)n(-c3ccccc3)c2n1`, for which the Potency is 7.07 µM (active).

On to `COc1ccc(Oc2ncc3nc(-c4cc(F)cc(F)c4)c(=O)n(C4CC4)c3n2)cc1`, for which the Potency was above 20 µM.

For the molecule `CN(C)c1ccc(-c2nc(NC3CCNCC3)c3ccccc3n2)cc1`, the Potency was above 20 µM.

As to `N#CCCn1c(=O)c(-c2cccs2)nc2cnc(OCc3ccccc3)nc21`, the Potency is above 20 µM.

On to `Cn1cccc1C(=O)N1CCC[C@@]2(CCN(C(=O)Nc3cccc(C#N)c3)C2)C1`, for which the Potency was above 20 µM.

On to `CN(C)c1nc(-c2ccoc2)nc2ccccc12`, for which the Potency is above 20 µM.

Turning to `O=C(c1cnccn1)N1CCC2(CCCN(c3ncccn3)C2)CC1`, the Potency was above 20 µM.

For `COc1ccccc1-c1nc(N(C)Cc2ccco2)c2ccccc2n1`, the Potency is above 20 µM.

Regarding `CC(=O)N1CCC2(CC1)CN(Cc1ccc(C#N)cc1)C2`, the Potency is above 20 µM.

Take `COc1ccc(C(=O)N2CCC3(CCCN(Cc4ccc(C#N)cc4)C3)CC2)cc1`: the Potency is above 20 µM.

As for `Cc1cnc(CNc2ncncc2-c2ccccc2C)cn1`, the Potency is above 20 µM.

Take `COC(=O)N1CCC2(CCCN(c3ccccn3)C2)CC1`: the Potency was above 20 µM.

In the case of `Fc1ccc(Nc2nc(-c3ccoc3)nc3ccccc23)cc1`, the Potency is above 20 µM.

On to `O=C(c1ccco1)N1CCC2(CC1)CCN(C(c1ccccc1)c1ccccc1)CC2`, for which the Potency is above 20 µM.

Consider `Cn1c(=O)c(-c2cccc(F)c2)nc2cncnc21`, for which the Potency was above 20 µM.

Regarding `COC(=O)N1CCC[C@@]2(CCN(C(=O)Nc3cccc(C#N)c3)C2)C1`, the Potency is above 4 µM.

Regarding `O=c1c(-c2cccs2)nc2cnc(Oc3ccccc3)nc2n1Cc1cccs1`, the Potency was above 20 µM.

With `Cn1cccc1C(=O)N1CCC[C@@]2(CCN(c3ccccn3)C2)C1`, the Potency was above 20 µM.

Regarding `COc1ncc2nc(-c3cc(F)cc(F)c3)c(=O)n(-c3ccccc3)c2n1`, the Potency was above 20 µM.

Turning to `Cc1cccc(CNc2ncnc3ccc(-c4cccnc4)cc23)c1`, the Potency is above 20 µM.

Turning to `N#Cc1cccc(NC(=O)N2CC3(CCN(C(=O)c4ccco4)CC3)C2)c1`, the Potency is above 20 µM.

For the molecule `O=c1c(-c2ccc(Cl)cc2)nc2cnc(N3CCOCC3)nc2n1-c1ccccc1`, the Potency was above 20 µM.

For `FC(F)(F)c1ccccc1-c1nccc(N2CCNCC2)n1`, the Potency was above 20 µM.

As to `Clc1ccccc1-c1nccc(NCc2ccccc2)n1`, the Potency was above 20 µM.

`O=C(c1ccncc1)N1CCC2(CCCN(c3ncccn3)C2)CC1`: the Potency was above 20 µM.

With `N#CCCn1c(=O)c(-c2ccccc2)nc2cnc(OCc3ccccc3)nc21`, the Potency is above 20 µM.

In the case of `Cn1c(=O)c(-c2cccs2)nc2cnc(N3CCOCC3)nc21`, the Potency was above 20 µM.

Take `CN1CC[C@@]2(CCCN(S(=O)(=O)c3ccccc3)C2)C1`: the Potency is above 20 µM.

In the case of `Cc1noc(C)c1-c1cc(N(C)C)ncn1`, the Potency is above 20 µM.

With `O=c1cnc2cnc(Nc3ccccc3)nc2n1C1CC1`, the Potency was above 20 µM.

Turning to `COc1cccc(-c2cc(NCCc3c[nH]c4ccc(OC)cc34)ncn2)c1`, the Potency is above 20 µM.

`CN1CCC2(CC1)CCN(S(=O)(=O)c1ccccc1)CC2`: the Potency was above 20 µM.

Turning to `CN(C)Cc1ccccc1-c1cncnc1NC1CC1`, the Potency is above 20 µM.

In the case of `Cn1cc(-c2nc3cnc(N4CCNCC4)nc3n(C3CC3)c2=O)c2ccccc21`, the Potency was above 20 µM.
